Source: article PMC5700166
Positions count from the first letter of the chain named.

Key:
Assay in all cases: protein-binding microarray (PBM); PBM: ~300 nM protein, 6 mM HEPES pH 7.8, 80 mM KCl, 0.5 mM EDTA, 0.5 mM EGTA, 6% glycerol, 35 ng/ul poly-dIdC, 1% milk, 1 h, room temperature; Ap Aiptasia and Nv Nematostella (sea anemones) / Co Capsaspora / Aq Amphimedon (sponge) / Dm Drosophila / Hu human; RHD is the Rel homology domain; high values mean tight binding
Details in all cases: dsDNA, one strand shown
GST-Ap-NF-kB RHD = biological target: T1, GST-Ap-NF-kB RHD (Exaiptasia pallida (Aiptasia), UniProt A0A913YAJ5 2-422)
T1 sequence: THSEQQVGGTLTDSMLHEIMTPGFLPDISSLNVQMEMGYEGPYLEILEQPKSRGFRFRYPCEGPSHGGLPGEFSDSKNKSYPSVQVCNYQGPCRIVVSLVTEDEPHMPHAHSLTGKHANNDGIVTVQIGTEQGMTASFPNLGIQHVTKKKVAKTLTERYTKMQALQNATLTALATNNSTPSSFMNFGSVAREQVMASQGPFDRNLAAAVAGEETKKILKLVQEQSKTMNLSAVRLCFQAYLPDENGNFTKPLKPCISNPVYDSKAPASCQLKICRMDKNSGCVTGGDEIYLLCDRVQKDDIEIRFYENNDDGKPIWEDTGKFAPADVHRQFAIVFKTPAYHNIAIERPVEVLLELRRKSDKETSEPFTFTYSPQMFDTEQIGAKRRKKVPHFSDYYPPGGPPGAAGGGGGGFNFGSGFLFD

[1] = biological target: T2, GST-Nv-NF-kB (Cys allele) (Nematostella vectensis, UniProt E5G601 2-411)
T2 sequence: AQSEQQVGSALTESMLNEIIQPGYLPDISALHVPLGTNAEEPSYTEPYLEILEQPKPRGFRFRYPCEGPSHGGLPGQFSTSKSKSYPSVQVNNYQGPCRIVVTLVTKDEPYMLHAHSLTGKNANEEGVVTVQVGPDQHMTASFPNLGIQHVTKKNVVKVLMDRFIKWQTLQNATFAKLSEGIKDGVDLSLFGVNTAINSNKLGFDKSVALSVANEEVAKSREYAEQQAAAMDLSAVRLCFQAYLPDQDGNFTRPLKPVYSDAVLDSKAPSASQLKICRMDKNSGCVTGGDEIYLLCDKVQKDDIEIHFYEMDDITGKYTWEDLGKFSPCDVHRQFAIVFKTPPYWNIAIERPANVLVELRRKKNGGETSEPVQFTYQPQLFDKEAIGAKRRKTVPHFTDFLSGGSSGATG

[2] = biological target: T3, GST-Nv-NF-kB (Ser allele) (Nematostella vectensis, UniProt A7UNT2 2-411)
T3 sequence: T2 sequence with Q21R, C66S, S207N, E215Q, V217A, E225K, A268E, D399E

GST-Co-NF-kB = biological target: T4, GST-Co-NF-kB (Capsaspora owczarzaki, UniProt F1ARL5 200-546)
T4 sequence: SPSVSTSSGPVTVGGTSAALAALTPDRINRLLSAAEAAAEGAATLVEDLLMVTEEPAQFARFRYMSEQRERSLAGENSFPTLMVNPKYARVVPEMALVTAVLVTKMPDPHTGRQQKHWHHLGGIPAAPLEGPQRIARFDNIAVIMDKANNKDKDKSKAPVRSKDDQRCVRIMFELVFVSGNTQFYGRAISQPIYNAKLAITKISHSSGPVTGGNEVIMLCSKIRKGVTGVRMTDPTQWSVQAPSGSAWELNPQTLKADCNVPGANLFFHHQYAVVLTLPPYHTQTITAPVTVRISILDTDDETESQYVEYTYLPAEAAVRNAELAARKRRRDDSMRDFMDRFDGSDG

GST-Dm-Relish = biological target: T5, GST-Dm-Relish (Drosophila melanogaster, UniProt Q94527 99-473)
T5 sequence: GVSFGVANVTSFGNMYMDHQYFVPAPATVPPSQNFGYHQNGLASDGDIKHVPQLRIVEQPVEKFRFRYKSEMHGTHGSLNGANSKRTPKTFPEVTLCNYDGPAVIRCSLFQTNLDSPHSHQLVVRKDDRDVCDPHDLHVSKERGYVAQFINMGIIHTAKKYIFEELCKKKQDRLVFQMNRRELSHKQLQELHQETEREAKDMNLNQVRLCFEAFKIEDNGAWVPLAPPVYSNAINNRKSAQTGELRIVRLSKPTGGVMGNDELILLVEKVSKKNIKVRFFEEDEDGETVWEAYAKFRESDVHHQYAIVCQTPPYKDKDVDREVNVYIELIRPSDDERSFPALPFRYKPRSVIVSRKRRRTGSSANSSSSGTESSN

GST-Aq-NF-kB = biological target: T6, GST-Aq-NF-kB (Amphimedon queenslandica, UniProt A9Y5G7 2-389)
T6 sequence: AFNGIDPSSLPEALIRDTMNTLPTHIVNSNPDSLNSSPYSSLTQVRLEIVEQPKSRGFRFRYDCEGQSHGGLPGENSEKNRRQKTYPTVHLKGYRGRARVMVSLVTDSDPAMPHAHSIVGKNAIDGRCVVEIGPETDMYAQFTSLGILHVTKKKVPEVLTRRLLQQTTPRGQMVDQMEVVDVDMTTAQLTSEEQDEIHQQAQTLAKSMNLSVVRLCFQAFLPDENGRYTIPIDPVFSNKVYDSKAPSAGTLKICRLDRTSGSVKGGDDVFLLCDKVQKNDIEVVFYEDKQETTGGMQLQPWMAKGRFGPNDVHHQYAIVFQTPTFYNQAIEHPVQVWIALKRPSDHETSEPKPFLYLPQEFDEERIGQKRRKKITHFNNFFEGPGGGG

GST-Hu-p50 = GST-Hu-p50 (Homo sapiens, UniProt P19838 7-356)
GST-Hu-p50, sequence (P19838 7-356): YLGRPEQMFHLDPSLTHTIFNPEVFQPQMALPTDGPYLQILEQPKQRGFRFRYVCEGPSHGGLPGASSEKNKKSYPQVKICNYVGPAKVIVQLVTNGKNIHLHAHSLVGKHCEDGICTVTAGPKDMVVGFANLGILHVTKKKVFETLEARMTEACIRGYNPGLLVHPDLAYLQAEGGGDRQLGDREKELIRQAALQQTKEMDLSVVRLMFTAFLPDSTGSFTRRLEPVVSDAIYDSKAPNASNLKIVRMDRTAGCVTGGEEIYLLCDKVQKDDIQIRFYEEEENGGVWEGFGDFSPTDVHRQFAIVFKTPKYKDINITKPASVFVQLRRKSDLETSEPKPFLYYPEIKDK

Sequence	binding signal (GST-Ap-NF-kB RHD)	binding signal [1]	binding signal [2]	binding signal (GST-Co-NF-kB)	binding signal (GST-Dm-Relish)	binding signal (GST-Aq-NF-kB)	binding signal (GST-Hu-p50)
CCGATTAACATCAGAAAATTCCCTGATGTTAATCGGGTCTTGATTCGCTTGACGCTGCTG	6.03 z-score	9.51 z-score	8 z-score	4.76 z-score	7.55 z-score	7.67 z-score	6.47 z-score
CCGATTAACATCAACTTTTCCCCTGATGTTAATCGGGTCTTGATTCGCTTGACGCTGCTG	6.24 z-score	7.19 z-score	10 z-score	9 z-score	2.99 z-score	5.09 z-score	5.48 z-score
CCGATTAACATCACGGATTCCCCTGATGTTAATCGGGTCTTGATTCGCTTGACGCTGCTG	8.74 z-score	9.07 z-score	9.24 z-score	6.61 z-score	8.89 z-score	6.68 z-score	6.26 z-score
CCGATTAACATCAGGGGCCCCCCTGATGTTAATCGGGTCTTGATTCGCTTGACGCTGCTG	7.09 z-score	3.78 z-score	2.88 z-score	3.01 z-score	7.07 z-score	7.54 z-score	4.57 z-score
CCGATTAACATCACAACTTCCCCTGATGTTAATCGGGTCTTGATTCGCTTGACGCTGCTG	6.77 z-score	8.34 z-score	9.8 z-score	5.34 z-score	6.89 z-score	6.51 z-score	6.13 z-score
CCGATTAACATCAAAGAATTCCCTGATGTTAATCGGGTCTTGATTCGCTTGACGCTGCTG	5.56 z-score	7.26 z-score	7.47 z-score	4.52 z-score	5.42 z-score	6.11 z-score	5.05 z-score
CCGATTAACATCACGTGATTCCCTGATGTTAATCGGGTCTTGATTCGCTTGACGCTGCTG	2.22 z-score	2.38 z-score	2.58 z-score	1.63 z-score	8.61 z-score	3.33 z-score	1.11 z-score
CCGATTAACATCAGGGAAGACCCTGATGTTAATCGGGTCTTGATTCGCTTGACGCTGCTG	4.49 z-score	5.72 z-score	3.5 z-score	1.33 z-score	7.97 z-score	7.06 z-score	3.16 z-score
CCGATTAACATCAGGGGAGTCCATGATGTTAATCGGGTCTTGATTCGCTTGACGCTGCTG	6.16 z-score	3.64 z-score	4.15 z-score	3.05 z-score	6.79 z-score	4.34 z-score	3.32 z-score
CCGATTAACATCAGGCAAACCCCTGATGTTAATCGGGTCTTGATTCGCTTGACGCTGCTG	3.13 z-score	2.8 z-score	1.51 z-score	1.49 z-score	3.13 z-score	4.85 z-score	3.63 z-score
CCGATTAACATCAGGGATATACCTGATGTTAATCGGGTCTTGATTCGCTTGACGCTGCTG	3.17 z-score	3.3 z-score	1.91 z-score	1.14 z-score	6.4 z-score	5.31 z-score	1.99 z-score
CCGATTAACATCACAAATCCCCCTGATGTTAATCGGGTCTTGATTCGCTTGACGCTGCTG	8.39 z-score	8.44 z-score	9.23 z-score	6.1 z-score	7.73 z-score	6.8 z-score	7.16 z-score
CCGATTAACATCACGGGGGAAACTGATGTTAATCGGGTCTTGATTCGCTTGACGCTGCTG	7.25 z-score	5.82 z-score	8.94 z-score	12.2 z-score	3.91 z-score	4.97 z-score	6.34 z-score
CCGATTAACATCACCCGCCCCCCTGATGTTAATCGGGTCTTGATTCGCTTGACGCTGCTG	4.08 z-score	4.08 z-score	2.95 z-score	4.02 z-score	4.78 z-score	4.22 z-score	3.85 z-score
CCGATTAACATCAGGGGGTACAATGATGTTAATCGGGTCTTGATTCGCTTGACGCTGCTG	4.98 z-score	3.08 z-score	4.91 z-score	4.94 z-score	2.37 z-score	2.98 z-score	3.09 z-score
CCGATTAACATCAATCTCCCCCCTGATGTTAATCGGGTCTTGATTCGCTTGACGCTGCTG	7.54 z-score	5.24 z-score	7.29 z-score	8.72 z-score	4.23 z-score	5.63 z-score	6.63 z-score
CCGATTAACATCAAATTTCCCCGTGATGTTAATCGGGTCTTGATTCGCTTGACGCTGCTG	8.33 z-score	9.6 z-score	11.4 z-score	9.87 z-score	7.13 z-score	7.38 z-score	6.52 z-score
CCGATTAACATCAGGGGAACACCTGATGTTAATCGGGTCTTGATTCGCTTGACGCTGCTG	6.84 z-score	6.62 z-score	6.14 z-score	5.77 z-score	9.19 z-score	7.92 z-score	4.87 z-score
CCGATTAACATCAAAAAGTCCCGTGATGTTAATCGGGTCTTGATTCGCTTGACGCTGCTG	7.34 z-score	9.76 z-score	8.57 z-score	2.47 z-score	9 z-score	8.05 z-score	6.44 z-score
CCGATTAACATCACAAACTCCCCTGATGTTAATCGGGTCTTGATTCGCTTGACGCTGCTG	7.26 z-score	5.84 z-score	7.23 z-score	4.83 z-score	5.81 z-score	5.35 z-score	5.66 z-score
CCGATTAACATCAAGACTTTCCCTGATGTTAATCGGGTCTTGATTCGCTTGACGCTGCTG	4.06 z-score	5.48 z-score	5.59 z-score	2.92 z-score	2.82 z-score	6.09 z-score	4.12 z-score
CCGATTAACATCAAAAGTACCCCTGATGTTAATCGGGTCTTGATTCGCTTGACGCTGCTG	4.78 z-score	4.21 z-score	6.09 z-score	5.19 z-score	7.17 z-score	4.81 z-score	4.42 z-score
CCGATTAACATCAGGGGTATTACTGATGTTAATCGGGTCTTGATTCGCTTGACGCTGCTG	4.43 z-score	3.56 z-score	3.14 z-score	3.37 z-score	3.55 z-score	4.5 z-score	3.9 z-score
CCGATTAACATCAAAAAAATCCCTGATGTTAATCGGGTCTTGATTCGCTTGACGCTGCTG	6.44 z-score	7.72 z-score	6.74 z-score	2.41 z-score	8.77 z-score	7.45 z-score	5.87 z-score
CCGATTAACATCAAGGATCCCCCTGATGTTAATCGGGTCTTGATTCGCTTGACGCTGCTG	8.01 z-score	6.51 z-score	6.9 z-score	5.03 z-score	8.82 z-score	6.4 z-score	6.43 z-score
